# Biological target: VAX1 (Homo sapiens, UniProt Q5SQQ9 86-172)
# Experiment: PBM; 200 nM protein, PBS
# Conditions: dsDNA, one strand shown
# VAX1 (Homo sapiens, UniProt Q5SQQ9 86-172), sequence (Q5SQQ9 86-172): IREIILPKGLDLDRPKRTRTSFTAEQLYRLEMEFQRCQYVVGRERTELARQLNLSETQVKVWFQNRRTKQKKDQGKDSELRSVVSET
row,Sequence,binding signal
1,ATATTACC,"11.5 upbm affinity estimate (log intensity, higher = more binding, comparable within an allelic series)"
2,AATATGCT,"9.71 upbm affinity estimate (log intensity, higher = more binding, comparable within an allelic series)"
3,ACAATAAT,"11.2 upbm affinity estimate (log intensity, higher = more binding, comparable within an allelic series)"
4,CCTGCAGA,"7.26 upbm affinity estimate (log intensity, higher = more binding, comparable within an allelic series)"
5,CGGGGGAC,"7.24 upbm affinity estimate (log intensity, higher = more binding, comparable within an allelic series)"
6,GCCAAGGC,"7.09 upbm affinity estimate (log intensity, higher = more binding, comparable within an allelic series)"
7,AGCCCGTG,"7.01 upbm affinity estimate (log intensity, higher = more binding, comparable within an allelic series)"
8,CGTCATGA,"8.84 upbm affinity estimate (log intensity, higher = more binding, comparable within an allelic series)"
9,CATTACGC,"11.1 upbm affinity estimate (log intensity, higher = more binding, comparable within an allelic series)"
10,TAATACCA,"10.2 upbm affinity estimate (log intensity, higher = more binding, comparable within an allelic series)"
11,AGTCAGGG,"7.19 upbm affinity estimate (log intensity, higher = more binding, comparable within an allelic series)"
12,CAGCCGTA,"7.32 upbm affinity estimate (log intensity, higher = more binding, comparable within an allelic series)"
13,ATATGGAC,"9.25 upbm affinity estimate (log intensity, higher = more binding, comparable within an allelic series)"
14,GCATATGA,"8.94 upbm affinity estimate (log intensity, higher = more binding, comparable within an allelic series)"
15,AGATGAGC,"8.9 upbm affinity estimate (log intensity, higher = more binding, comparable within an allelic series)"
16,CCAATCTA,"9.3 upbm affinity estimate (log intensity, higher = more binding, comparable within an allelic series)"
17,GGTATACC,"7.63 upbm affinity estimate (log intensity, higher = more binding, comparable within an allelic series)"
18,ATATGTCC,"9.38 upbm affinity estimate (log intensity, higher = more binding, comparable within an allelic series)"
19,GTGATAAC,"9.19 upbm affinity estimate (log intensity, higher = more binding, comparable within an allelic series)"
20,CGTTGGGC,"7.21 upbm affinity estimate (log intensity, higher = more binding, comparable within an allelic series)"

row,Sequence,binding signal
1,ACTAAAGA,"9.49 upbm affinity estimate (log intensity, higher = more binding, comparable within an allelic series)"
2,GGTCTCCA,"7.04 upbm affinity estimate (log intensity, higher = more binding, comparable within an allelic series)"
3,CATTTAAG,"10.9 upbm affinity estimate (log intensity, higher = more binding, comparable within an allelic series)"
4,ATGATGAA,"9.52 upbm affinity estimate (log intensity, higher = more binding, comparable within an allelic series)"
5,AAGGTCAT,"9.64 upbm affinity estimate (log intensity, higher = more binding, comparable within an allelic series)"
6,GCGGAGAC,"7.14 upbm affinity estimate (log intensity, higher = more binding, comparable within an allelic series)"
7,AGCCATTA,"11.7 upbm affinity estimate (log intensity, higher = more binding, comparable within an allelic series)"
8,AGGGCCCT,"7.2 upbm affinity estimate (log intensity, higher = more binding, comparable within an allelic series)"
9,GCGCCGGA,"7.27 upbm affinity estimate (log intensity, higher = more binding, comparable within an allelic series)"
10,CTCCGTGC,"6.97 upbm affinity estimate (log intensity, higher = more binding, comparable within an allelic series)"
11,ACTAACGA,"9.28 upbm affinity estimate (log intensity, higher = more binding, comparable within an allelic series)"
12,GGCTAAAC,"9.05 upbm affinity estimate (log intensity, higher = more binding, comparable within an allelic series)"
13,TATAAAGA,"9.93 upbm affinity estimate (log intensity, higher = more binding, comparable within an allelic series)"
14,TTATGGAA,"9.61 upbm affinity estimate (log intensity, higher = more binding, comparable within an allelic series)"
15,CCGTGAAG,"7.1 upbm affinity estimate (log intensity, higher = more binding, comparable within an allelic series)"
16,GATTTAGA,"9.33 upbm affinity estimate (log intensity, higher = more binding, comparable within an allelic series)"
17,ATTATTCC,"10.3 upbm affinity estimate (log intensity, higher = more binding, comparable within an allelic series)"
18,GTCGAGCA,"7.29 upbm affinity estimate (log intensity, higher = more binding, comparable within an allelic series)"
19,CAATCTAG,"9.1 upbm affinity estimate (log intensity, higher = more binding, comparable within an allelic series)"

# Biological target: VAX1 (Homo sapiens, UniProt Q5SQQ9 86-172, T142I)
# Experiment: PBM; 200 nM protein, PBS
# Conditions: dsDNA, one strand shown
# VAX1 (Homo sapiens, UniProt Q5SQQ9 86-172, T142I), sequence (Q5SQQ9 86-172 T142I): as the sequence (Q5SQQ9 86-172) above, with T57I counted along it
row,Sequence,binding signal
1,ATATTACC,"11.2 upbm affinity estimate (log intensity, higher = more binding, comparable within an allelic series)"
2,AATATGCT,"9.56 upbm affinity estimate (log intensity, higher = more binding, comparable within an allelic series)"
3,ACAATAAT,"11 upbm affinity estimate (log intensity, higher = more binding, comparable within an allelic series)"
4,CCTGCAGA,"7.33 upbm affinity estimate (log intensity, higher = more binding, comparable within an allelic series)"
5,CGGGGGAC,"7.14 upbm affinity estimate (log intensity, higher = more binding, comparable within an allelic series)"
6,GCCAAGGC,"7.33 upbm affinity estimate (log intensity, higher = more binding, comparable within an allelic series)"
7,AGCCCGTG,"7.09 upbm affinity estimate (log intensity, higher = more binding, comparable within an allelic series)"
8,CGTCATGA,"8.58 upbm affinity estimate (log intensity, higher = more binding, comparable within an allelic series)"
9,CATTACGC,"10.6 upbm affinity estimate (log intensity, higher = more binding, comparable within an allelic series)"
10,TAATACCA,"9.86 upbm affinity estimate (log intensity, higher = more binding, comparable within an allelic series)"
11,AGTCAGGG,"7.36 upbm affinity estimate (log intensity, higher = more binding, comparable within an allelic series)"
12,CAGCCGTA,"7.28 upbm affinity estimate (log intensity, higher = more binding, comparable within an allelic series)"
13,ATATGGAC,"8.78 upbm affinity estimate (log intensity, higher = more binding, comparable within an allelic series)"
14,GCATATGA,"8.6 upbm affinity estimate (log intensity, higher = more binding, comparable within an allelic series)"
15,CCAATCTA,"8.82 upbm affinity estimate (log intensity, higher = more binding, comparable within an allelic series)"
16,GGTATACC,"7.37 upbm affinity estimate (log intensity, higher = more binding, comparable within an allelic series)"
17,ATATGTCC,"8.89 upbm affinity estimate (log intensity, higher = more binding, comparable within an allelic series)"
18,GTGATAAC,"8.78 upbm affinity estimate (log intensity, higher = more binding, comparable within an allelic series)"
19,CGTTGGGC,"7.31 upbm affinity estimate (log intensity, higher = more binding, comparable within an allelic series)"

row,Sequence,binding signal
1,ACTAAAGA,"9.21 upbm affinity estimate (log intensity, higher = more binding, comparable within an allelic series)"
2,GGTCTCCA,"7.37 upbm affinity estimate (log intensity, higher = more binding, comparable within an allelic series)"
3,CATTTAAG,"10.6 upbm affinity estimate (log intensity, higher = more binding, comparable within an allelic series)"
4,ATGATGAA,"9.3 upbm affinity estimate (log intensity, higher = more binding, comparable within an allelic series)"
5,AAGGTCAT,"9.26 upbm affinity estimate (log intensity, higher = more binding, comparable within an allelic series)"
6,GCGGAGAC,"7.32 upbm affinity estimate (log intensity, higher = more binding, comparable within an allelic series)"
7,AGCCATTA,"11.3 upbm affinity estimate (log intensity, higher = more binding, comparable within an allelic series)"
8,AGGGCCCT,"7.19 upbm affinity estimate (log intensity, higher = more binding, comparable within an allelic series)"
9,GCGCCGGA,"7.29 upbm affinity estimate (log intensity, higher = more binding, comparable within an allelic series)"
10,CTCCGTGC,"7.18 upbm affinity estimate (log intensity, higher = more binding, comparable within an allelic series)"
11,ACTAACGA,"8.88 upbm affinity estimate (log intensity, higher = more binding, comparable within an allelic series)"
12,TATAAAGA,"9.32 upbm affinity estimate (log intensity, higher = more binding, comparable within an allelic series)"
13,TTATGGAA,"9.32 upbm affinity estimate (log intensity, higher = more binding, comparable within an allelic series)"
14,CCGTGAAG,"7.21 upbm affinity estimate (log intensity, higher = more binding, comparable within an allelic series)"
15,GATTTAGA,"9.17 upbm affinity estimate (log intensity, higher = more binding, comparable within an allelic series)"
16,ATTATTCC,"10.1 upbm affinity estimate (log intensity, higher = more binding, comparable within an allelic series)"
17,GTCGAGCA,"7.31 upbm affinity estimate (log intensity, higher = more binding, comparable within an allelic series)"
18,CAATCTAG,"8.87 upbm affinity estimate (log intensity, higher = more binding, comparable within an allelic series)"

# Biological target: VAX1 (Homo sapiens, UniProt Q5SQQ9 86-172, K157R)
# Experiment: PBM; 200 nM protein, PBS
# Conditions: dsDNA, one strand shown
# VAX1 (Homo sapiens, UniProt Q5SQQ9 86-172, K157R), sequence (Q5SQQ9 86-172 K157R): as the sequence (Q5SQQ9 86-172) above, with K72R counted along it
row,Sequence,binding signal
1,ATATTACC,"11.4 upbm affinity estimate (log intensity, higher = more binding, comparable within an allelic series)"
2,AATATGCT,"9.53 upbm affinity estimate (log intensity, higher = more binding, comparable within an allelic series)"
3,ACAATAAT,"10.9 upbm affinity estimate (log intensity, higher = more binding, comparable within an allelic series)"
4,CCTGCAGA,"7.23 upbm affinity estimate (log intensity, higher = more binding, comparable within an allelic series)"
5,CGGGGGAC,"6.94 upbm affinity estimate (log intensity, higher = more binding, comparable within an allelic series)"
6,GCCAAGGC,"6.97 upbm affinity estimate (log intensity, higher = more binding, comparable within an allelic series)"
7,AGCCCGTG,"7.28 upbm affinity estimate (log intensity, higher = more binding, comparable within an allelic series)"
8,CGTCATGA,"8.62 upbm affinity estimate (log intensity, higher = more binding, comparable within an allelic series)"
9,CATTACGC,"10.7 upbm affinity estimate (log intensity, higher = more binding, comparable within an allelic series)"
10,TAATACCA,"9.87 upbm affinity estimate (log intensity, higher = more binding, comparable within an allelic series)"
11,AGTCAGGG,"7.15 upbm affinity estimate (log intensity, higher = more binding, comparable within an allelic series)"
12,CAGCCGTA,"7.24 upbm affinity estimate (log intensity, higher = more binding, comparable within an allelic series)"
13,ATATGGAC,"8.81 upbm affinity estimate (log intensity, higher = more binding, comparable within an allelic series)"
14,GCATATGA,"8.79 upbm affinity estimate (log intensity, higher = more binding, comparable within an allelic series)"
15,AGATGAGC,"8.88 upbm affinity estimate (log intensity, higher = more binding, comparable within an allelic series)"
16,CCAATCTA,"9.11 upbm affinity estimate (log intensity, higher = more binding, comparable within an allelic series)"
17,GGTATACC,"7.24 upbm affinity estimate (log intensity, higher = more binding, comparable within an allelic series)"
18,ATATGTCC,"9.07 upbm affinity estimate (log intensity, higher = more binding, comparable within an allelic series)"
19,GTGATAAC,"8.95 upbm affinity estimate (log intensity, higher = more binding, comparable within an allelic series)"
20,CGTTGGGC,"7.23 upbm affinity estimate (log intensity, higher = more binding, comparable within an allelic series)"

row,Sequence,binding signal
1,ACTAAAGA,"9.23 upbm affinity estimate (log intensity, higher = more binding, comparable within an allelic series)"
2,GGTCTCCA,"7.2 upbm affinity estimate (log intensity, higher = more binding, comparable within an allelic series)"
3,CATTTAAG,"10.6 upbm affinity estimate (log intensity, higher = more binding, comparable within an allelic series)"
4,ATGATGAA,"9.22 upbm affinity estimate (log intensity, higher = more binding, comparable within an allelic series)"
5,AAGGTCAT,"9.4 upbm affinity estimate (log intensity, higher = more binding, comparable within an allelic series)"
6,GCGGAGAC,"7.29 upbm affinity estimate (log intensity, higher = more binding, comparable within an allelic series)"
7,AGCCATTA,"11.2 upbm affinity estimate (log intensity, higher = more binding, comparable within an allelic series)"
8,AGGGCCCT,"7.36 upbm affinity estimate (log intensity, higher = more binding, comparable within an allelic series)"
9,GCGCCGGA,"7.2 upbm affinity estimate (log intensity, higher = more binding, comparable within an allelic series)"
10,CTCCGTGC,"6.81 upbm affinity estimate (log intensity, higher = more binding, comparable within an allelic series)"
11,ACTAACGA,"9.23 upbm affinity estimate (log intensity, higher = more binding, comparable within an allelic series)"
12,GGCTAAAC,"8.95 upbm affinity estimate (log intensity, higher = more binding, comparable within an allelic series)"
13,TATAAAGA,"9.28 upbm affinity estimate (log intensity, higher = more binding, comparable within an allelic series)"
14,TTATGGAA,"9.34 upbm affinity estimate (log intensity, higher = more binding, comparable within an allelic series)"
15,CCGTGAAG,"7.02 upbm affinity estimate (log intensity, higher = more binding, comparable within an allelic series)"
16,GATTTAGA,"9.1 upbm affinity estimate (log intensity, higher = more binding, comparable within an allelic series)"
17,ATTATTCC,"10.1 upbm affinity estimate (log intensity, higher = more binding, comparable within an allelic series)"
18,GTCGAGCA,"7.41 upbm affinity estimate (log intensity, higher = more binding, comparable within an allelic series)"
19,CAATCTAG,"8.9 upbm affinity estimate (log intensity, higher = more binding, comparable within an allelic series)"

# Source: PMC11006913
